Parameters in all cases: species or system human, MV4-11 + K-562 + COLO205 + SK-N-BE2 + OVCAR-8
One test concerns ACVR2B. To be noted: read-out: apparent Kd; compound concentrations: 100 nM and 1000 nM (sheet 'Samples'), CATDS: 7.2197051902398501E-2; n = 1.
Another test deals with SIK3. Particulars: read-out: apparent Kd, compound concentrations: 100 nM and 1000 nM (sheet 'Samples'), n = 1.
The next test has as its system ERCC2. To be noted: read-out: apparent Kd, compound concentrations: 100 nM and 1000 nM (sheet 'Samples'), n = 1.
A further test concerns ERBB3. Particulars: read-out: apparent Kd, compound concentrations: 100 nM and 1000 nM (sheet 'Samples'), n = 1.
The next test concerns MAP2K2. To be noted: read-out: apparent Kd, n = 1.
The test system of a further test is CDK4. To be noted: read-out: apparent Kd, n = 1.
The next test has as its system LIMK1. To be noted: read-out: apparent Kd; compound concentrations: 100 nM and 1000 nM (sheet 'Samples'), CATDS: 8.5923205073472897E-2; n = 1.
Another test has as its system AURKA. To be noted: read-out: apparent Kd; compound concentrations: 100 nM and 1000 nM (sheet 'Samples'), CATDS: 6.4898936627914502E-2; n = 1.
A further test relates to PIM2. Particulars: read-out: apparent Kd, compound concentrations: 100 nM and 1000 nM (sheet 'Samples'), n = 1.
The next test has as its system SYK. To be noted: read-out: apparent Kd; compound concentrations: 100 nM and 1000 nM (sheet 'Samples'), CATDS: 3.0941649644307598E-2; n = 1.
In another test the test system is ADCK3. To be noted: read-out: apparent Kd, n = 1.
A further test has as its system CDK7. Particulars: read-out: apparent Kd, n = 1.
A further test has as its system EPHB3. Particulars: read-out: apparent Kd; compound concentrations: 100 nM and 1000 nM (sheet 'Samples'), CATDS: 4.67907505867102E-2; n = 1.
A further test concerns STK10. To be noted: read-out: apparent Kd; compound concentrations:100 nM and 1000 nM (sheet 'Samples'); n = 1.
The subject of the next test is MAPK11. To be noted: read-out: apparent Kd, n = 1.
Another test deals with BMPR1A. Particulars: read-out: apparent Kd; compound concentrations:100 nM and 1000 nM (sheet 'Samples'); n = 1.
Another test concerns NUAK1. Particulars: read-out: apparent Kd; compound concentrations:100 nM and 1000 nM (sheet 'Samples'); n = 1.
The test system of another test is PKN3. To be noted: read-out: apparent Kd, n = 1.
In the next test the test system is MAPK10. Particulars: read-out: apparent Kd; compound concentrations: 100 nM and 1000 nM (sheet 'Samples'), CATDS: 7.0993589128773599E-2; n = 1.
[1] abbreviates: compound concentrations:100 nM and 1000 nM (sheet 'Samples').

Like-named read-outs stand apart in the source and are kept apart here.

On to `Fc1cc(Cl)ccc1Nc1ccnc2cc(-c3ccc(CN4CCOCC4)o3)ccc12` [GW560109X], for which the potency estimated from few doses is 0.673 µM in the test with ACVR2B and 1.91 µM in the test on SIK3 (CATDS: 5.0355620048332002E-2).
Take `CS(=O)(=O)Cc1ccc(Nc2nccc(-c3c(-c4cccc(NC(=O)c5c(F)cccc5F)c4)nn4ccccc34)n2)cc1` [GSK323543A]: in the test with ERCC2 (CATDS: 6.1110797752593003E-2), the potency estimated from few doses was 1.57 µM.
Regarding `COc1cccc(-n2cnc3c(N/N=C/c4ccncc4)ncnc32)c1` [GW813360X], the potency estimated from few doses in the test on ERBB3 (CATDS: 0.18333833775407599) is 0.961 µM.
`N#Cc1cnc2cc(-c3cnc(CNCCN4CCOCC4)s3)ccc2c1Nc1ccc(Oc2ccccc2)cc1` [GW664114X]: the potency estimated from few doses in the test with ERBB3 (CATDS: 9.1270292154097404E-2) was 0.245 µM; with MAP2K2 (compound concentrations: 100 nM and 1000 nM (sheet 'Samples'), CATDS: 6.4354786580358606E-2), 0.499 µM.
With `CC(C)c1nc(-c2cccc(NS(=O)(=O)c3c(F)cccc3F)c2)c(-c2ccnc(Nc3ccc(N4CCOCC4)nc3)n2)s1.Cl` [GSK1723980B], the potency estimated from few doses in the test on CDK4 (compound concentrations: 100 nM and 1000 nM (sheet 'Samples'), CATDS: 1.44710084593789E-2) is 1.81 µM; with LIMK1 it was 0.0369 µM; in the test with SIK3 (CATDS: 1.4935731096458E-2) it was 1.52 µM.
Consider `CN1CCN(Cc2ccc(NC(=O)Nc3ccc(N(C)c4ccnc(Nc5ccc(CS(C)(=O)=O)cc5)n4)cc3)cc2)CC1.Cl` [GW827654A], for which, in the test on AURKA, the potency estimated from few doses was 0.288 µM.
For `Clc1ccc(-c2nn3ncccc3c2-c2ccnc(Nc3ccccc3)n2)cc1` [GW829055X], the potency estimated from few doses was 1.96 µM in the test on CDK4 (compound concentrations: 100 nM and 1000 nM (sheet 'Samples'), CATDS: 3.2528026841687298E-2); 1.25 µM in the test on MAP2K2 (compound concentrations: 100 nM and 1000 nM (sheet 'Samples'), CATDS: 3.8918058303858701E-2); 2.07 µM in the test on PIM2 (CATDS: 3.1911296970739501E-2); 2.27 µM in the test with SYK.
Take `Cc1ccc(CC(=O)N2CCc3cc(-c4cn(C)c5ncnc(N)c45)ccc32)cc1` [GSK2634758A]: the potency estimated from few doses with CDK4 (compound concentrations: 100 nM and 1000 nM (sheet 'Samples'), CATDS: 0.135917779714779) was 2.25 µM.
For the molecule `Cc1ccc(-n2nc(C(C)(C)C)cc2NC(=O)Nc2ccc(OCCN3CCOCC3)cc2)cc1` [BIRB0876BS], the potency estimated from few doses in the test on ADCK3 (setting [1]) was 0.0489 µM.
Turning to `CCCN1CCC(Oc2cc(Nc3nc(Nc4cccc(F)c4C(N)=O)c4cc[nH]c4n3)c(OC)cc2Cl)CC1` [GSK1713088A], the potency estimated from few doses was 0.604 µM in the test with ADCK3 (compound concentrations: 100 nM and 1000 nM (sheet 'Samples'), CATDS: 0.349456505086152); 1.74 µM in the test with CDK7 (compound concentrations: 100 nM and 1000 nM (sheet 'Samples'), CATDS: 0.191679480220071); 2.04 µM with ERCC2 (CATDS: 0.17876672107785799).
In the case of `Fc1cccc(COc2ccc(Nc3ncncc3C#Cc3ccccc3)cc2Cl)c1` [GW651576X], the potency estimated from few doses is 2.08 µM with EPHB3; 1.35 µM with MAP2K2 (compound concentrations: 100 nM and 1000 nM (sheet 'Samples'), CATDS: 5.7439305981691703E-2).
On to `COc1ccc(COc2ccc(Cc3cnc(N)nc3N)cc2OC)cc1` [GW632580X], for which, in the test on MAP2K2 (setting [1]), the potency estimated from few doses is 1.63 µM.
`COc1cc(N2CCN(C(C)C)CC2)ccc1Nc1nc(Nc2cccc(F)c2C(=O)O)c2cc[nH]c2n1` [GSK1819799A]: the potency estimated from few doses in the test on PIM2 (CATDS: 4.4865682499900299E-2) is 1.71 µM.
For `COc1ccc(Nc2nccc(N3CCC(NC(=O)Nc4cccc(OC)c4)C3)n2)cc1` (stereo not shown) [GSK1379742A], the potency estimated from few doses in the test with MAP2K2 (compound concentrations: 100 nM and 1000 nM (sheet 'Samples'), CATDS: 0.114470387989454) is 1.98 µM.
Turning to `COc1cc(F)c(F)c(F)c1C(=O)c1cnc(NC2CCN(S(C)(=O)=O)CC2)nc1N` [RO4600703-000], the potency estimated from few doses with CDK4 (setting [1]) is 1.31 µM; in the test on CDK7 (setting [1]), 0.821 µM.
For the molecule `COc1cc2ncn(-c3cc(O[C@H](C)c4ccccc4Cl)c(C(N)=O)s3)c2cc1OC` [GSK237701A], in the test with STK10, the potency estimated from few doses is 0.574 µM.
With `COc1ccc(-c2nn3ncccc3c2-c2ccnc(Nc3ccc4c(c3)OCCO4)n2)cc1` [GW827106X], in the test on MAPK11 (compound concentrations: 100 nM and 1000 nM (sheet 'Samples'), CATDS: 6.1190831662216998E-2), the potency estimated from few doses is 0.956 µM.
For `Cc1ccc(NC(=O)c2ccc(Cl)cc2)cc1-c1ccc(C(=O)Nc2ccncc2)cc1` [GSK1398467A], in the test with CDK4 (compound concentrations: 100 nM and 1000 nM (sheet 'Samples'), CATDS: 0.17554209006480601), the potency estimated from few doses was 1.65 µM.
On to `COc1cc2ncn(-c3cc(OCc4sccc4Cl)c(C(N)=O)s3)c2cc1OC` [GSK448459A], for which the potency estimated from few doses with STK10 was 0.333 µM.
As for `NC(=O)c1cccnc1COc1cc(-c2ccc(N3CCOCC3)nc2)cc2ncccc12` [BI01125081], the potency estimated from few doses was 0.257 µM in the test with ADCK3 (setting [1]), 1.37 µM with BMPR1A and 1.08 µM in the test with NUAK1.
Consider `Nc1c(C(=O)c2ccccc2)cnn1-c1ccc(F)cc1` [RO1151246-000], for which the values for the potency estimated from few doses in the test on MAP2K2 (setting [1]), with MAPK11 (setting [1]) and in the test on PKN3 (setting [1]) were 1.54 µM, 1.42 µM and 2.07 µM, respectively.
In the case of `Fc1ccc(-c2ncn(C3CCNCC3)c2-c2ccnc(Oc3ccc4c(c3)OCO4)n2)cc1` [SB-250715], the potency estimated from few doses in the test on MAP2K2 (setting [1]) was 1.56 µM; in the test on MAPK11 (setting [1]), 0.0404 µM.
For the molecule `Fc1ccc(-c2nn3ccccc3c2-c2ccncc2)cc1` [GW434756X], the potency estimated from few doses in the test with MAPK10 was 1.12 µM; in the test with PKN3 (compound concentrations: 100 nM and 1000 nM (sheet 'Samples'), CATDS: 6.6861054791119798E-2), 1.29 µM.

The values are drawn from article PMC11062922 (Nature Chemical Biology, 2023).
